These results are taken from PubChem BioAssay (NCATS).

Structures are written as SMILES. Inconclusive results are not listed. Where a call stands in place of a potency, no number is given. Some compounds were tested as several samples or in several runs, with calls that do not always agree. Active and inactive are the calls of the source. Calls come from the whole dose curve; as a rule, active = well fitted inhibition curve with a large enough effect; inconclusive = small, poorly fitted or top-dose-only effect; inactive = flat fitted curve, though single readings scatter.
Potency is the fitted concentration of half-maximal effect.

The nature of the test: qHTS for Inhibitors of Plasmodium falciparum (DD2) proliferation (AID 504314). The settings on record: P. falciparum Dd2 in erythrocytes, SYBR Green growth, 72 h; series mostly up to 6.11 µM. The source says:
Plasmodium falciparum is a virulent malarial parasite that kills 1-2 million people worldwide each year. Malaria not only inflicts tremendous suffering and morbidity on the human population, but has dramatically influenced the course of civilization with profound sociological and economic implications (Shah, S. 2010). Transmitted by mosquitoes, the sporozoite form of the parasite enters the blood stream to infect hepatocytes, where they become merozoites that infect red blood cells (erythrocytes). Within erythrocytes, merozoites begin a […] cycle of growth and division, after which the parasite is released to infect new red blood cells. Gametocytes, which form within erythrocytes as well, circulate in the bloodstream and are ingested by the mosquito, thereby completing the life cycle (see CDC website). To profile malarial lines for differential chemical responses and to identify inhibitors of malarial growth, an assay that measures P. falciparum growth and replication within erythrocytes was employed. This assay uses a DNA binding fluorescent dye (SYBR Green) to detect parasite DNA following cell lysis. Because mature erythrocytes lack DNA, only Plasmodium-derived DNA is detected. The P. falciparum line cp250, derived from a malarial isolate from Cambodia, (Mu, J., et al. 2010) was added to the panel of lines, Dd2, HB3, 7G8 and GB4 in this study.
Laboratory of Assay Development and Screening Technology [ADST] and NIH Chemical Genomics Center [NCGC]
Boston University, Chemistry Department, Center for Chemical Methodology and Library Development [CMLD-BU]
NIH National Institute of Allergy and Infectious Diseases [NIAID]
ADST Assay Protocol Summary:
The 1536-well SYBR Green viability assay was based on the method of Bennett et al (2004) and described previously in 1536-well format (Yuan J., et al. 2009). For screening 3 ul culture medium was dispensed into 1536 well black clear bottom plates (Aurora Biotechnologies) using a Multidrop Combi (Thermo Fisher Scientific Inc.), 23 nL compounds in DMSO were added by a pin transfer (Cleveland, P.H. and Koutz, P.J, 2005) using a pin tool-based delivery system (Kalypsys), and 5 ul of erythrocytes infected with P. falciparum one of five lines (cp250, Dd2, HB3, 7G8 or GB4, 0.3% parasitemia, 2.5% hematocrit final concentration) were added. The plates were incubated at 37C in a humidified incubator in 5% CO2 for 72 h, and 2 ul lysis buffer (20 mM Tris HCl, 10 mM EDTA, 0.16% saponin, 1.6% triton X, 10X SYBR Green I (supplied as 10,000X final concentration by Invitrogen) was added to each well. The plates were mixed for 25 sec with gentle shaking and incubated overnight at room temperature in the dark. The following morning, fluorescence intensity at 485(14) nm excitation and 535(25) nm emission wavelengths was measured on an EnVision (Perkin Elmer) plate reader. Plate reads were normalized relative to the control inhibitor (0.29 uM artemisinin) and vehicle (DMSO) wells present on each plate and then corrected by an algorithm using vehicle-only control plates at the beginning and end of the compound plate stack.
Shah, S. (2010). The Fever: how malaria has ruled humankind for 500,000 years. New York, Sarah Crichton Books.
CDC web site, http://www.cdc.gov/malaria/about/biology/index.html
Mu, J., Myers, R.A., Jiang, H., Liu, S., Ricklefs, S., Waisberg, M., Chotivanich, K., Wilairatana, P., Krudsood, S., White, N.J., et Plasmodium falciparum genome-wide scans for positive selection, recombination hot spots and resistance to antimalarial drugs Nature Genetics 2010, 42, pp 268-271
Bennett TN, Paguio, M., Gligorijevic, B., Seudieu, C., Kosar, A. D., Davidson, E., and Roepe, P. D. Novel, rapid, and inexpensive cell-based quantification of antimalarial drug efficacy Antimicrobial Agents Chemother. 2004, 48(5): pp 1807-10
Yuan J, Johnson RL, Huang RL, Wichterman J, Jiang HY, Hayton K, Fidock DA, Wellems TE, Inglese J, Austin CP, Su XZ. […]
For orientation: qHTS replaces the single test concentration by a dilution series.
On to `CCCCC1=CC2=C(c3ccco3)C(=O)C(C)(OC(=O)c3ccc(OC)cc3)C(=O)C2=CN1CC1CC1` (stereo not given), for which the Potency result was “inactive”.

`C=CC1=C2C=C(C3CC3)N(c3ccc(OC)cc3)C=C2C(=O)C(C)(OC(=O)c2ccco2)C1=O` (stereo not given): the activity, negative = inhibition was 0.839% [at 1.12 µM] (inactive).

Take `CC(=O)OC[C@H]1O[C@@H](ON=C(C)CCC(=O)OC[C@H]2O[C@H](C#Cc3ccccc3)C=C[C@H]2Oc2ccc(C)cc2)[C@H](OC(C)=O)[C@@H](OC(C)=O)[C@H]1OC(C)=O`: the Potency entry is “inactive”.

Turning to `CCOC(=O)C1=CN(CCC=C(C)C)C(=O)N(C(C)=O)C1c1ccccc1` (stereo not given), the Potency result was “inactive”.

Regarding `C=CC[C@@H]1C=CC(ON=CC[C@@H]2C=C[C@@H](OC(C)=O)[C@@H](COC(C)=O)O2)[C@H](CO)O1` (stereo not given in full), the Potency entry was “inactive”.

Consider `CCN1C(N(C)CCOC)=NC(c2cccc(F)c2)C(C(=O)OC)=C1C` (stereo not given), for which the Potency entry was “inactive”.

On to `Cc1cc2c(c(=O)o1)[C@H]1O[C@](CCCCN3C(=O)c4ccccc4C3=O)(Cc3cc(C#N)ccc31)O2`, for which the Potency result is “inactive”.

`COC(=O)C1=C(C(=O)OC)[C@@H]2N(C)c3ccccc3[C@@]23CCC(=O)N(Cc2ccc(OC)cc2)C3=N1`: the Potency entry is “inactive”.

`COC(=O)N[C@@H](c1ccccc1)[C@]1(C(C)=O)CCCC1=O`: the Potency result is “inactive”.

On to `CCOC(=O)CN1C(=O)N[C@@H](c2ccccc2)[C@H](C(C)=O)[C@H]1C`, for which the Potency result was “inactive”.

Turning to `COC(=O)N(C=Cc1ccc(OC)cc1)CCc1ccc(OC)c(OC)c1`, the Potency result was “inactive”.

For `COc1cccc([C@@H]2Oc3ccc(Br)cc3C(=O)[C@@H]2OC(=O)N[C@H](C)C2CCCCC2)c1`, the Potency entry is “inactive”.

For the compound `COc1ccc2c(c1)CO[C@H]([C@H](O)CO)[C@H]2C=Cc1ccccc1`, the Potency entry is “inactive”.

For the compound `Cc1cc(C)cc(CO[C@H]2C=C[C@@H](c3ccccc3)O[C@H]2CO)c1`, the Potency result was “inactive”.

On to `CCCC[C@]12Cc3cc(C#N)ccc3[C@H](O1)c1c(cc(C)n(-c3ccccc3)c1=O)O2`, for which the Potency entry was “inactive”.

In the case of `CCN1C(=O)[C@@H]2[C@H]3[C@H](O)[C@H](O)CC(=NO[C@H](C)c4cn([C@@H]5COC[C@@H]5O)nn4)[C@@H]3CC[C@H]2C1=O`, the Potency entry was “inactive”.

Consider `C=CC[C@](C)(Nc1ccc(OC)cc1)C(=O)OCC`, for which the Potency entry is “inactive”.

Turning to `COc1cc2c(cc1OC)C1OC(c3ccsc3)(C2)Oc2cc(C)oc(=O)c21` (stereo not given), the Potency entry was “inactive”.

For `O=P1(O)Oc2c(-c3ccccc3)cc3ccccc3c2-c2c(c(-c3ccccc3)cc3ccccc23)O1`, the Potency entry was “inactive”.

In the case of `CC1(C)O[C@@H](C(O)(c2cc(C(F)(F)F)cc(C(F)(F)F)c2)c2cc(C(F)(F)F)cc(C(F)(F)F)c2)[C@H](C(O)(c2cc(C(F)(F)F)cc(C(F)(F)F)c2)c2cc(C(F)(F)F)cc(C(F)(F)F)c2)O1`, the Potency entry is “inactive”.

Consider `CCC12C=C(C=Cc3ccccc3)C(CC)(C1)C(c1ccccc1)CC2=O` (stereo not given), for which the Potency entry is “inactive”.

As to `CCN(CC)CCCN=C1NC(c2cccc(F)c2)C(C(=O)OC)=C(C)N1Cc1ccccc1` (stereo not given), the Potency entry was “inactive”.

Consider `CC(=O)OC[C@H]1O[C@H](CCON=C(C)CCN2CCCCc3nc(C)c(C)cc32)C=C[C@H]1OC(C)=O`, for which the Potency entry was “inactive”.

For the compound `C=CCN1C(=O)[C@@]2(CC(C)=CC[C@@H](C)O2)c2c(Br)cccc21`, the Potency entry was “inactive”.

In the case of `COc1ccc([C@]23Cc4cc(OC)c(OC)cc4[C@H](O2)C2=C(CC4(CCCCC4)OC2=O)O3)cc1`, the Potency result is “inactive”.

`COc1ccc(-c2nc(-c3ccccc3)c(NC(C)(C)C)o2)cc1`: the Potency is 1.69 µM (active) and inactive.

`CCN(CC)CCCN1C(=O)C2=C(C1=O)C1N(C)c3ccccc3[C@@]13C[C@@H](CO)N(C(=O)CCC(=O)OC)C3=N2` (stereo not given in full): the Potency entry was “inactive”.

Turning to `CC1(O)C(=O)C=C2C=C3CCCN3C=C2C1=O` (stereo not given), the Potency entry was “inactive”.

As to `CC(=O)OC[C@H]1O[C@H](C#Cc2ccccc2)C=C[C@H]1O`, the Potency entry is “inactive”.

For the compound `COCCN1C(=O)CC[C@@]23C1=NC(C(=O)OC)=C(C(=O)OC)[C@@H]2N(Cc1ccccc1)c1ccccc13`, the Potency entry is “inactive”.

In the case of `CCCCCCCC1=CC2=C(Cl)C(=O)C(C)(OC(C)=O)C(=O)C2=CO1` (stereo not given), the Potency entry is “inactive”.

With `CC(=CCO)CCO`, the Potency entry was “inactive”.

As for `CC=CCCN1C=C(C(=O)OCC)C(c2ccccc2)NC1=O` (stereo not given), the Potency entry is “inactive”.

As to `COCCN1C(=O)CC[C@@]23C1=NC(C(=O)OC)=C(C(=O)OC)[C@@H]2N(CC=C(C)C)c1ccccc13`, the Potency result is “inactive”.

Take `COCOc1cc(OC)ccc1C(=O)C=Cc1ccc([N+](=O)[O-])cc1`: the Potency was 1.5 µM (active).

On to `COC(=O)C(=Cc1cc(Br)c(OC)c(Br)c1)C(=O)OC`, for which the Potency result was “inactive”.

Turning to `CCOC(=O)C1(C(=O)OCC)CC2=C(C=CC3=C(C=C2)CC(C(=O)OCC)(C(=O)OCC)C3)C1`, the Potency entry was “inactive”.

Take `CCN1C(=O)[C@@H]2[C@H]3[C@H](O)[C@H](O)CC(=NOCC[C@@H]4C=C[C@H](OC(C)=O)[C@@H](COC(C)=O)O4)[C@@H]3CC[C@H]2C1=O`: the Potency entry is “inactive”.

As for `CCOC(=O)NN=C1C[C@@H](O)[C@@H](O)[C@@H]2[C@H]3C(=O)N(Cc4ccc5c(c4)OCO5)C(=O)[C@@H]3CC[C@@H]12`, the Potency entry is “inactive”.

Take `COC(=O)C1=C(C(=O)OC)[C@@H]2N(C)c3ccccc3[C@@]23C[C@@H](C(=O)OC)N(C(=O)NCCBr)C3=N1`: the Potency result is “inactive”.
